Some test systems named below: SK-MEL-2 melanoma; EKVX NSCLC; SN12C renal; TK-10 renal; ACHN renal; CAKI-1 renal; A498 renal; CCRF-CEM leukemia; MOLT-4 leukemia; SR leukemia; RPMI-8226 leukemia; OVCAR-8 ovarian; OVCAR-5 ovarian; OVCAR-4 ovarian; SK-OV-3 ovarian; OVCAR-3 ovarian; HS 578T breast; NCI/ADR-RES ovarian; IGROV1 ovarian; UO-31 renal.
Common to all, as to assay: NCI-60 one-dose screen, 48 h (100 = growth as untreated, 0 = no growth, -100 = all killed)
Common to all, as to conditions: 10 µM unless noted

Molecules are shown by their SMILES. The panel holds about 83,000 compounds, 20% with a hit somewhere; the sample as a whole holds those more often.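 For each line, cells grew in 96-well plates with the test compound present at a single concentration for 48 hours.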 A number with no mark means an inactive call. Activity calls are given as the source filed them. The calls were made as follows: active = growth percent below 10; inactive = the rest. Where a SMILES comes first, the peptide text is derived from it. [ ]: non-standard residue; d: D form. ξ: configuration not given here. ξD = NC(CC(=O)O)C(=O)O

For `O=C1C=CC(O)=CC1=P(c1ccccc1)(c1ccccc1)c1ccccc1`, the growth in the assay with SK-MEL-2 melanoma is 82.6%; in the assay on EKVX NSCLC, 93.8%; with SN12C renal, 89.4%; with TK-10 renal it was 96.3%; in the assay with ACHN renal, 99.2%; with CAKI-1 renal, 86.2%. Moreover, the growth with A498 renal was 58.6%; with CCRF-CEM leukemia it was 86.9%; with MOLT-4 leukemia, 101%; in the assay on SR leukemia, 78.8%; in the assay on RPMI-8226 leukemia, 74.2%; in the assay on OVCAR-8 ovarian, 92.4%. The growth with OVCAR-5 ovarian is 74.7%; in the assay with OVCAR-4 ovarian, 94%; in the assay with SK-OV-3 ovarian, 91.5%; with OVCAR-3 ovarian it was 102%; in the assay on HS 578T breast, 83.2%; in the assay with NCI/ADR-RES ovarian, 102%.
With `O=C(Nc1cccc(C(F)(F)F)c1)Oc1ccc(Cl)c2cccnc12`, the growth in the assay with SK-MEL-2 melanoma is 9.44% (active); in the assay with EKVX NSCLC, -2.85% (active); in the assay on SN12C renal, 33.1%; in the assay on TK-10 renal, 72.2%; in the assay with ACHN renal, -2.14% (active); in the assay on A498 renal, 78.5%. In addition, the growth with CCRF-CEM leukemia is -15.3% (active); with MOLT-4 leukemia, -1.74% (active); in the assay with SR leukemia, -1.87% (active); in the assay with RPMI-8226 leukemia, -37.9% (active); in the assay with OVCAR-8 ovarian, -11.1% (active); in the assay on OVCAR-5 ovarian, 87.7%. For the same compound, the growth in the assay on OVCAR-4 ovarian was -0.489% (active); in the assay on SK-OV-3 ovarian, 95.8%; in the assay with IGROV1 ovarian, 5.79% (active); with OVCAR-3 ovarian, -56.3% (active); in the assay on HS 578T breast it was 17.4%; in the assay with NCI/ADR-RES ovarian, 4.64% (active).
Regarding `NCC(=O)NC(CC(=O)O)C(=O)O` (centres undefined) (H-Gly-[ξD]-OH), the growth in the assay on SK-MEL-2 melanoma is 111%; in the assay on EKVX NSCLC it was 94.7%; in the assay on SN12C renal, 99%; in the assay with TK-10 renal, 97.7%; in the assay on ACHN renal it was 106%; in the assay on CAKI-1 renal it was 89.8%. In addition, the growth in the assay with A498 renal is 105%; in the assay with MOLT-4 leukemia it was 109%; in the assay with RPMI-8226 leukemia, 111%; in the assay with OVCAR-8 ovarian, 107%; with OVCAR-5 ovarian it was 107%; with OVCAR-4 ovarian it was 104%. Further, the growth with SK-OV-3 ovarian is 108%; with IGROV1 ovarian, 107%; in the assay on OVCAR-3 ovarian it was 125%; with HS 578T breast, 99%; with NCI/ADR-RES ovarian it was 104%.
As to `NNc1ccc(Cl)cc1Cl`, the growth was 92.4% with SK-MEL-2 melanoma; 81.1% with EKVX NSCLC; 78.3% in the assay with SN12C renal; 94.3% in the assay with TK-10 renal; 58.8% in the assay on CAKI-1 renal; 97.2% with A498 renal. In addition, the growth was 52.7% with MOLT-4 leukemia; 57.3% with SR leukemia; 52.7% with OVCAR-8 ovarian; 88.8% in the assay on OVCAR-5 ovarian; 89.2% in the assay on OVCAR-4 ovarian; 69.7% with SK-OV-3 ovarian. Moreover, the results for the growth in the assay on OVCAR-3 ovarian, in the assay on HS 578T breast and in the assay with NCI/ADR-RES ovarian were 87.4%, 84.1% and 53.5%, respectively.
As to `CCCCCCCCCCCC[S+](C)CC(=O)[O-]` (centres undefined), the growth in the assay on SK-MEL-2 melanoma was 51.7%; in the assay with EKVX NSCLC it was 22.2%; in the assay with SN12C renal, 13.7%; with TK-10 renal it was 20.6%; in the assay with CAKI-1 renal it was 38.7%; with A498 renal, 95.4%. Further, the growth is 11.9% with CCRF-CEM leukemia; 26.6% in the assay on RPMI-8226 leukemia; 45.5% in the assay on OVCAR-8 ovarian; 56.5% in the assay on OVCAR-5 ovarian; 48.1% in the assay with OVCAR-4 ovarian; 41.3% in the assay on SK-OV-3 ovarian. The growth with IGROV1 ovarian is 12.8%; in the assay on OVCAR-3 ovarian, 57.6%; in the assay on HS 578T breast, 36.7%; with NCI/ADR-RES ovarian, 99.8%.
Turning to `Cc1cc(N/N=C/c2ccccn2)nc2ccccc12`, the growth in the assay with SK-MEL-2 melanoma is 50.2%; with SN12C renal it was 17.4%; in the assay on UO-31 renal, -8.77% (active); with TK-10 renal it was 34.1%; in the assay on ACHN renal, 0.182% (active); in the assay with CAKI-1 renal, -8.9% (active). The growth in the assay on A498 renal is 27.7%; in the assay on CCRF-CEM leukemia it was 2.52% (active); in the assay with MOLT-4 leukemia, 5.97% (active); in the assay on SR leukemia, 11.5%; in the assay with RPMI-8226 leukemia, 13.7%; in the assay with OVCAR-8 ovarian, 6.78% (active). Moreover, the growth in the assay with OVCAR-5 ovarian was 37.9%; in the assay with OVCAR-4 ovarian it was 16.4%; in the assay with SK-OV-3 ovarian, 31.6%; in the assay on IGROV1 ovarian it was 2.45% (active); with OVCAR-3 ovarian, 28.6%; in the assay with HS 578T breast it was 74.8%.
Turning to `O=C(O)c1ccc2c(c1)C(=O)c1ccccc1C2=O`, the growth in the assay on SK-MEL-2 melanoma was 105%; in the assay with EKVX NSCLC it was 102%; in the assay on SN12C renal, 94.6%; in the assay on TK-10 renal it was 105%; in the assay with CAKI-1 renal, 96.4%; with A498 renal, 71.8%. Besides, the growth with MOLT-4 leukemia was 94.4%; in the assay with SR leukemia, 86.4%; with RPMI-8226 leukemia it was 102%; in the assay on OVCAR-8 ovarian, 98.9%; in the assay with OVCAR-5 ovarian, 101%; in the assay on OVCAR-4 ovarian, 96.7%. For the same compound, the growth with SK-OV-3 ovarian was 98.8%; with IGROV1 ovarian it was 116%; in the assay with OVCAR-3 ovarian, 99.3%; in the assay with HS 578T breast, 95.6%; in the assay on NCI/ADR-RES ovarian, 105%.
As to `O=C(c1ccccc1)c1ccc(O)c2ncccc12`, the growth in the assay on SK-MEL-2 melanoma was 43%; in the assay on EKVX NSCLC, 51.1%; in the assay on SN12C renal, 31.6%; with TK-10 renal, 83.1%; with ACHN renal it was 18.5%; in the assay on CAKI-1 renal it was 8.47% (active). For the same compound, the growth in the assay on A498 renal was 53.1%; with CCRF-CEM leukemia it was 29.5%; with MOLT-4 leukemia it was 21.2%; in the assay on OVCAR-8 ovarian it was 8.06% (active); in the assay on OVCAR-5 ovarian it was 68%; with OVCAR-4 ovarian it was 15.4%. In addition, the growth in the assay on SK-OV-3 ovarian was 49.8%; in the assay with IGROV1 ovarian, 17%; in the assay on OVCAR-3 ovarian, -36.7% (active); in the assay with HS 578T breast, 52.7%; with NCI/ADR-RES ovarian, 2.55% (active).
Regarding `Cc1ccc2c(c1)sc(-c1ccc(N(C)C)cc1)[n+]2C`, the growth is 0.0539% (active) in the assay on SK-MEL-2 melanoma; 6.29% (active) in the assay with EKVX NSCLC; 3.59% (active) in the assay on SN12C renal; 14.8% in the assay with TK-10 renal; 63.6% in the assay on ACHN renal; 72.3% with CAKI-1 renal. For the same compound, the growth was -6.25% (active) with A498 renal; 10.7% with CCRF-CEM leukemia; -42.4% (active) in the assay on MOLT-4 leukemia; -56.7% (active) in the assay with RPMI-8226 leukemia; 16.3% in the assay on OVCAR-8 ovarian; 14.4% in the assay with OVCAR-5 ovarian. Besides, the growth was 20.3% in the assay with OVCAR-4 ovarian; -14.2% (active) with SK-OV-3 ovarian; 8.14% (active) with IGROV1 ovarian; -14.8% (active) with OVCAR-3 ovarian; 20.3% in the assay on HS 578T breast; 81.3% in the assay on NCI/ADR-RES ovarian.

The values above are taken from PubChem BioAssay (NCI).
